Data on 30 sequences can be found in the OligoGym collection.
Further: reference of the scale not given here.

The first test concerns the target FZR1. The experiment in a line: pooled miR-30 sensor sort-seq; sequence = guide strand. Conditions: shRNA.
Turning to TACACTGCAGTGGTTGTCCTGT, the sensor-assay potency score (higher = more potent) is -0.434. Same read-out and setting: the figure for TGAGACTCCAGGATCCTCCAGG is -0.492; for AACATGGACAGCTTCTTCCCTG it is -0.261. Still for that read-out and setting: the figure for TCATTCTGGATGACGATCTGGC is 0.47. On the same count and under the same terms, for TCTGGTTCTGTGAGTAGCCGTG the value was -0.152. Turning to TTGCACACTTGGGAGCCCGTGT, the sensor-assay potency score (higher = more potent) is -0.748. Still for that read-out and setting: the figure for TCTGTGGACCACTTGAGCCCGC is -0.976.

TGAGAGGTCACAGAGCCGCGTC came in with a sensor-assay potency score (higher = more potent) of -0.649. Consider TGTCCTGTCAGCGTGTTCCAGA, for which the sensor-assay potency score (higher = more potent) was -0.846. Same read-out and setting: for TTCTCATTCTCGTTAATCCTGT the value was -0.581; for TTCTGTGAGTAGCCGTGCGTGC, -1.08.

The target of the next test is GAA. The test is described as above. Conditions: shRNA.
On to AATCTTATTAACACAGAGCAGC, for which the sensor-assay potency score (higher = more potent) was -1.53. TAGAGGTTCGCACCGGGCGTGG yielded a sensor-assay potency score (higher = more potent) of -1.37.

Take TTGAACGTGAAGTCCCTCCGGG: the sensor-assay potency score (higher = more potent) was 0.671. The same measure, in the same setting: the figure for TGAACGTGAAGTCCCTCCGGGA is -0.701; for TTAAACTGCAGGATTTCTGGCA it is 0.151; for TTGTGCAGGTTGTAGTGTGTGG it is -0.0928.

In turn, TCCTCGGAGAACTCCACGCTGT had a sensor-assay potency score (higher = more potent) of -1.76. Regarding TTGATCGTGAAGTGGAGGCGGT, the sensor-assay potency score (higher = more potent) is -0.412.

TTGGTGTCGGGGCTGTAGGTGA gave a sensor-assay potency score (higher = more potent) of -0.824. Still for that read-out and setting: the figure for TACAATCTTATTAACACAGAGC is -0.86. In turn, TTCATGTCAATCCACATGCCGT had a sensor-assay potency score (higher = more potent) of -0.999.

Regarding TTTGCAGGGATGTAGCAACAGC, the sensor-assay potency score (higher = more potent) was -1.16. In turn, TAGTCCAGGTCGTTCCACTGGA returned a sensor-assay potency score (higher = more potent) of -0.244. Still for that read-out and setting: for TTAAGATTTAGAATCTCCCAAG the value was -0.492; for TTCACGATCGTGTTATTCCTGG, -0.238; for TTTAGAATCTCCCAAGTCCTGT, 0.11. As to TTGTTGAACGTGAAGTCCCTCC, the sensor-assay potency score (higher = more potent) stood at 0.0246. Same read-out and setting: the figure for TTCTCCAGCTTGTAGCTGGGGT is -0.57; for TTTGATCGTGAAGTGGAGGCGG it is 0.187.
